From PubChem BioAssay AID547 (Emory University Molecular Libraries Screening Center, 2006)
Screen size: about 1,300 compounds; about 10 (0.8%) were called active. No rule for the calls is given here. The sample as a whole holds a higher share of actives than the screen did.

biological target: Chaperone protein DnaK (Escherichia coli (strain K12)) (UniProt P0A6Y8); test: blockers of bacterial DnaK function – luminescence, E. coli K12, primary screen (AID 547); settings: DnaK chaperone assay, luminescence read-out; hits give low values;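 also: tested at 10 µM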

For `O=C(CCc1ccc(O)cc1)c1c(O)cc(O)cc1O`, which luminescence is on record?
Its luminescence is 2.4e+06 cps (inactive).

With `O=c1cc(-c2ccccc2)[nH]c2nc(Cl)ccc12` as the compound, how does the luminescence read?
Its luminescence is 2.7e+06 cps (inactive).

How did the luminescence turn out when `O=C(Nc1ccc([N+](=O)[O-])cc1Cl)c1cc(Cl)ccc1O` was run?
The luminescence was 1.7e+06 cps (active).

With `OC[C@H]1O[C@@H](n2cnc3c(NCCc4ccccc4)ncnc32)C(O)[C@H]1O` (stereo partly specified) as the compound, how does the luminescence read?
The luminescence was 2.2e+06 cps (inactive).

How did the luminescence turn out when `CCCCC1C(=O)N(c2ccccc2)N(c2ccccc2)C1=O` was run?
Its luminescence is 2.6e+06 cps (inactive).

How did the luminescence turn out when `NC1(C(=O)O)CCc2cc(C(=O)O)ccc21` (stereo unspecified) was run?
The luminescence was 2.8e+06 cps (inactive).

`CC(COc1ccc(/C=C/c2ccccc2)cc1)[N+](C)(C)C` (stereo unspecified) was tested. Which luminescence did it give?
Its luminescence is 2.1e+06 cps (inactive).

With `COc1ccc(/C=C/C(=O)Nc2ccccc2C(=O)O)cc1OC` as the compound, how does the luminescence read?
Its luminescence is 1.6e+06 cps (active).

With `NCCCCCC(=O)O` as the compound, how does the luminescence read?
Its luminescence is 2.3e+06 cps (inactive).

`COc1ccc(NC(=O)/C=C/c2ccc(Cl)cc2)cc1` was tested. Which luminescence did it give?
The luminescence was 2.8e+06 cps (inactive).

How did the luminescence turn out when `OC[C@H]1O[C@@H](n2cnc3c(Nc4ccccc4)ncnc32)C(O)[C@H]1O` (stereo partly specified) was run?
Its luminescence is 2.3e+06 cps (inactive).

How did the luminescence turn out when `C[C@H](CS)C(=O)N1CCC[C@H]1C(=O)O` was run?
The luminescence was 2.6e+06 cps (inactive).

With `C[N+](C)(C)CCOC(N)=O` as the compound, how does the luminescence read?
Its luminescence is 2.6e+06 cps (inactive).

Which luminescence does the source give for `O=C(O)c1cc2cc(Cc3cccnc3)ccc2o1` here?
The luminescence was 3.2e+06 cps (inactive).

`NC(=O)CC[C@H](N)C(=O)O` was tested. Which luminescence did it give?
Its luminescence is 2.9e+06 cps (inactive).

How did the luminescence turn out when `N[C@@H](CC(=O)O)C(=O)O` was run?
Its luminescence is 2.4e+06 cps (inactive).

`OCc1ccc(-c2nn(Cc3ccccc3)c3ccccc23)o1` was tested. Which luminescence did it give?
Its luminescence is 2.1e+06 cps (inactive).

Which luminescence does the source give for `COc1cc2nc(N3CCN(C(=O)OCc4ccccc4)C(C(=O)NC(C)(C)C)C3)nc(N)c2cc1OC` (stereo unspecified) here?
Its luminescence is 2.3e+06 cps (inactive).

With `CCCCCCC/C=C\CCCCCCCCC(=O)O` as the compound, how does the luminescence read?
Its luminescence is 1.7e+06 cps (active).

Which luminescence does the source give for `O=c1ccc2c(OCCCCc3ccccc3)c3ccoc3cc2o1` here?
The luminescence was 2.8e+06 cps (inactive).

How did the luminescence turn out when `N.N.O=C(O)C1(C(=O)O)CCC1.[Pt+2]` was run?
The luminescence was 2.5e+06 cps (inactive).

With `COc1cc(C(O)CO)ccc1O` (stereo unspecified) as the compound, how does the luminescence read?
The luminescence was 2.8e+06 cps (inactive).

How did the luminescence turn out when `CN=C(N)NCCC[C@H](N)C(=O)O` was run?
The luminescence was 2.2e+06 cps (inactive).

With `Cn1c(=O)c2c(nc(/C=C/c3cccc(Cl)c3)n2C)n(C)c1=O` as the compound, how does the luminescence read?
The luminescence was 2.6e+06 cps (inactive).

`CN(C)c1nc(N(C)C)nc(N(C)C)n1` was tested. Which luminescence did it give?
Its luminescence is 2.4e+06 cps (inactive).

`CC(=O)N[C@@H](Cc1c[nH]c2ccccc12)C(=O)OCc1cc(C(F)(F)F)cc(C(F)(F)F)c1` was tested. Which luminescence did it give?
The luminescence was 2.8e+06 cps (inactive).

For `NC(CO)C(=O)NNCc1ccc(O)c(O)c1O` (stereo unspecified), which luminescence is on record?
Its luminescence is 2.2e+06 cps (inactive).

With `NC(=O)N1c2ccccc2C=Cc2ccccc21` as the compound, how does the luminescence read?
The luminescence was 2.7e+06 cps (inactive).

Which luminescence does the source give for `O=C(O)/C(=C/c1c(C(=O)O)[nH]c2cc(Cl)cc(Cl)c12)c1ccccc1` here?
The luminescence was 2.5e+06 cps (inactive).

For `Cc1nc2ccccn2c(=O)c1CCN1CCC(C(=O)c2ccc(F)cc2)CC1`, which luminescence is on record?
Its luminescence is 2.5e+06 cps (inactive).

With `Nc1ccc(CCNc2ncnc3c2ncn3C2OC(CO)C(O)C2O)cc1` (stereo unspecified) as the compound, how does the luminescence read?
Its luminescence is 2.9e+06 cps (inactive).

How did the luminescence turn out when `CC(=O)O[C@H]1CC2(C)[C@@H](C[C@@H](O)[C@H]3[C@@]4(C)CC[C@@H](O)[C@@H](C)[C@@H]4CC[C@@]32C)C1=C(CCC=C(C)C)C(=O)O` (stereo partly specified) was run?
Its luminescence is 2.8e+06 cps (inactive).

How did the luminescence turn out when `CC#C[C@]1(O)CC[C@H]2[C@@H]3CCC4=CC(=O)CCC4=C3[C@@H](c3ccc(N(C)C)cc3)C[C@@]21C` was run?
Its luminescence is 2e+06 cps (inactive).

How did the luminescence turn out when `COc1cc([C@@H]2c3cc4c(cc3[C@H](O)C3COC(=O)[C@@H]32)OCO4)cc(OC)c1OC` (stereo partly specified) was run?
Its luminescence is 2.6e+06 cps (inactive).

How did the luminescence turn out when `N[C@@H](Cc1cnc[nH]1)C(=O)O` was run?
Its luminescence is 2.9e+06 cps (inactive).

Which luminescence does the source give for `C=C[C@H]1CN2CCC1C[C@H]2[C@H](O)c1ccnc2ccc(OC)cc12` (stereo partly specified) here?
The luminescence was 2.4e+06 cps (inactive).

How did the luminescence turn out when `O=C(O)c1ccccc1Nc1ccccc1` was run?
Its luminescence is 2.2e+06 cps (inactive).

How did the luminescence turn out when `C=CCc1ccccc1OCC(O)CNC(C)C` (stereo unspecified) was run?
The luminescence was 2.8e+06 cps (inactive).

For `O=C(/C=C/c1ccc(O)c(O)c1)OCCc1ccccc1`, which luminescence is on record?
Its luminescence is 3e+06 cps (inactive).

Which luminescence does the source give for `N=S(=O)(O)Cc1noc2ccccc12` here?
The luminescence was 2.1e+06 cps (inactive).

With `NC(=O)c1ccccc1` as the compound, how does the luminescence read?
The luminescence was 2.5e+06 cps (inactive).

`Nc1c(S(=O)(=O)O)cc(Nc2ccc(Nc3nc(Cl)nc(Nc4ccc(S(=O)(=O)O)cc4)n3)c(S(=O)(=O)O)c2)c2c1C(=O)c1ccccc1C2=O` was tested. Which luminescence did it give?
The luminescence was 1.6e+06 cps (active).

Which luminescence does the source give for `NC(=NCc1ccccc1)NC(=O)c1nc(Cl)c(N)nc1N` here?
The luminescence was 2.1e+06 cps (inactive).

With `N[C@@H](Cc1c[nH]c2ccccc12)C(=O)O` as the compound, how does the luminescence read?
The luminescence was 2.2e+06 cps (inactive).

How did the luminescence turn out when `CCn1c(=O)[nH]c2cc(Cl)c(Cl)cc21` was run?
The luminescence was 3.1e+06 cps (inactive).

`Cc1cn([C@H]2C[C@@H](N=[N+]=[N-])[C@@H](CO)O2)c(=O)[nH]c1=O` was tested. Which luminescence did it give?
The luminescence was 2.8e+06 cps (inactive).

Which luminescence does the source give for `CN=C(NC#N)Nc1ccc(C2=NNC(=O)CC2C)cc1` (stereo unspecified) here?
The luminescence was 2.6e+06 cps (inactive).

Which luminescence does the source give for `C#CC(N)CCC(=O)O` (stereo unspecified) here?
The luminescence was 2.7e+06 cps (inactive).

`C[C@H](Cc1ccc(O)c(O)c1)[C@@H](C)Cc1ccc(O)c(O)c1` was tested. Which luminescence did it give?
The luminescence was 2e+06 cps (inactive).

Which luminescence does the source give for `Brc1ccc([C@H]2CN3CCSC3=N2)cc1` here?
Its luminescence is 2.2e+06 cps (inactive).

`CC(C)(C)NCC(O)COc1nsnc1N1CCOCC1` (stereo unspecified) was tested. Which luminescence did it give?
The luminescence was 2.3e+06 cps (inactive).
